Among the data in PubChem BioAssay AID1851 (National Center for Advancing Translational Sciences (NCATS), 2009) are AC50 and activity, negative = inhibition values, retold here.

Several values for one entry are separate records, joined by “and”; a condition that tells them apart may be missing. Equal values may be shown once. The campaign covered roughly 16,000 compounds. About 2,600 (16%) were called active. Inconclusive results (about 20%) are left out. The call rests on the fitted dose curve; in most records, active means well fitted curve in the direction sought with a large enough effect; inconclusive means small, poorly fitted or top-dose-only effect, or effect the other way; inactive means no such curve, though single readings can be large or run the other way. The list is a sample of the results.
On the % scale 0 is the no-effect control and ±100 the full control effect.

Cytochrome P450 2D6 (Homo sapiens), sequence (P10635 whole entry, looked up): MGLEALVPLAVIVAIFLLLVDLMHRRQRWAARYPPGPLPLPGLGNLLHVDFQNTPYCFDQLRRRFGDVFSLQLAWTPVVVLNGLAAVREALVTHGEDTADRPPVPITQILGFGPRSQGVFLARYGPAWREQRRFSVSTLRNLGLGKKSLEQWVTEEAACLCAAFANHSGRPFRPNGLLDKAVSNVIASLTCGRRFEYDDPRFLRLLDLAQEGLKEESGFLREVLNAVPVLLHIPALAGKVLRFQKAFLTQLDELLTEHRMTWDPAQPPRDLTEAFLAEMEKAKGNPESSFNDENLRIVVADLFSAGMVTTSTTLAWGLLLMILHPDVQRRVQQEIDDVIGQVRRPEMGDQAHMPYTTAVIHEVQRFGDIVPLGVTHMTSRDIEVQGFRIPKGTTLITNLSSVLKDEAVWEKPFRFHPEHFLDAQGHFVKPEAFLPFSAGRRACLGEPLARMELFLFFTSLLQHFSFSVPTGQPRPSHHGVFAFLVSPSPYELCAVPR

The test concerns the target Cytochrome P450 2D6 (Homo sapiens) (UniProt P10635). The experiment in a line: Cytochrome panel assay with activity outcomes. To be noted: recombinant CYP, pro-luciferin dealkylation, luminescence, p450-cyp2d6; series mostly up to 57.1 µM.
As a reminder, the AC50 is the midpoint of the concentration-response curve, whichever way the signal moves. `CC(C)c1nnc(NC(=O)c2sc3ccccc3c2Cl)s1`: the AC50 result was “inactive”.
On the same count and under the same terms, as for `O=c1c2ccc(Cl)cc2nc(-c2cccc(C(F)(F)F)c2)n1O`, the entry is “inactive”.
Still for that read-out and setting: in the case of `CCOC(=O)c1cc(C#N)c(Oc2ccccc2OC)nc1-c1ccccc1` it was “inactive”; in that of `CCCCOC(=O)c1ccc(NC(=S)NC(=O)c2c(Cl)cnn2C)cc1`, “inactive”.
On to `O=C(c1ccco1)N1CCC2(CC1)CN(c1cccc(-c3ccccc3)c1)C2`, for which the AC50 entry was “inactive”.
Still for that read-out and setting: as for `CCC(C)NS(=O)(=O)c1ccc(OCC(=O)NCC2CCCO2)cc1` (centres undefined), the entry is “inactive”.
The same measure, in the same setting: in the case of `Cc1cc(C)n2nc(SCc3cc(=O)oc4ccc5ccccc5c34)nc2n1` it was “inactive”; in that of `CC1CCCN(CC(O)COCC2COc3ccccc3O2)C1` (centres undefined), 2.51 µM (active); in that of `O=C(c1ccccc1)c1nc2ccccc2n(CCCn2c(=O)c(C(=O)c3ccccc3)nc3ccccc32)c1=O`, “inactive”.
The same measure, in the same setting: as for `CCCS(=O)(=O)N1CCCC(C(=O)N2CCN(C(=O)OCC)CC2)C1` (centres undefined), the entry is “inactive”; as for `CCCOc1ccc(Cn2c(C)nc([N+](=O)[O-])c2SCC(O)COC)cc1[N+](=O)[O-]` (centres undefined), 12.6 µM (active); as for `O=C(Nc1cccc(F)c1)N1CC[C@@]2(CCCN(C(=O)c3cc(C(F)(F)F)cc(C(F)(F)F)c3)C2)C1`, “inactive”.
On to `CS(=O)(=O)N1CCC2(CCCN(C(=O)Nc3cccc(C#N)c3)C2)CC1`, for which the AC50 entry is “inactive”.
On the same count and under the same terms, as for `O=c1c2ccccc2nc2n1CCC2`, the entry is “inactive”.
On the same count and under the same terms, as for `CC(C)Cn1c(SCC(=O)c2c(N)n(C)c(=O)n(C)c2=O)nc2ccccc21`, the entry is “inactive”.
For `O=c1c(-c2ccccc2)c(O)c2cccc3c2n1CCC3`, the AC50 entry is “inactive”.
On the same count and under the same terms, in the case of `Cc1ccc(C)c(S(=O)(=O)NCc2ccc(C(=O)N3CCC(Cc4ccccc4)CC3)cc2)c1` it was “inactive”; in that of `CCc1c(C)sc(NC(=O)OC)c1C(N)=O`, “inactive”.
For `CC[C@H]1CC[C@H]2[C@@H]3CC=C4C[C@H](OC(C)=O)[C@@H](N)C[C@@]4(C)[C@H]3CC[C@@]12C`, the activity, negative = inhibition is -4.19% [at 11.4 µM] (inactive).
For `COc1cccc(Nc2ncc3nc(C)c(=O)n(CCC#N)c3n2)c1`, the AC50 entry was “inactive”.
Still for that read-out and setting: as for `Cc1nc2ccccn2c1/C(O)=C1\C(=O)C(=O)N(CCN2CCOCC2)C1c1cccnc1` (centres undefined), the entry is “inactive”; as for `O=C(NCC(c1cccs1)N1CCOCC1)c1ccco1` (centres undefined), “inactive”.
In the case of `Cc1cccc(C)c1NC(=O)CS(=O)CC(=O)Nc1ccc(F)cc1F` (centres undefined), the AC50 entry is “inactive”.
On the same count and under the same terms, as for `COc1cccc(Nc2ncc(C(=O)O)c3ccccc23)c1`, the entry is “inactive”; as for `NC(=O)C1CCN(C(=O)CN2C(=O)c3ccccc3S2(=O)=O)CC1`, “inactive”.
Still for that read-out and setting: in the case of `CCCCN(CC)S(=O)(=O)N1CCC(C(=O)NCCCN2CCOCC2)CC1` it was “inactive”; in that of `Cc1ccc(-c2cc(C(=O)NN=C3CCCC3)c3ccccc3n2)cc1`, “inactive”.
The same measure, in the same setting: in the case of `COc1cc2c(C(=O)N3CCN(C)CC3)c(C)n(-c3ccccc3)c2cc1Br` it was “inactive”; in that of `O=C(N/N=C/c1cccc(C(F)(F)F)c1)C1CCN(c2ncc(C(F)(F)F)cc2Cl)CC1`, “inactive”; in that of `COc1ccc2[nH]cc(CCNc3ccnc(-c4cccnc4)n3)c2c1`, 1.26 µM (active).
With `COc1cc(=O)n2c(n1)SCCC2`, the AC50 result is “inactive”.
Still for that read-out and setting: in the case of `O=C(CSc1nnc(Cn2nnc3ccccc32)o1)Nc1cccc(Cl)c1` it was 12.6 µM (active); in that of `Cc1ccccc1Cn1nc(C)c(NC(=O)c2sc3ccccc3c2Cl)c1C`, “inactive”.
Turning to `CN(Cc1ccco1)c1ncncc1-c1ccc2c(c1)OCO2`, the AC50 was 1.26 µM (active).
Same read-out and setting: in the case of `O=C(CSCc1ccc(Cl)cc1)Nc1ccc2c(c1)OCCO2` it was 3.98 µM (active); in that of `COc1ccccc1CN1CC[C@@]2(CCCN(S(=O)(=O)c3ccccc3)C2)C1`, 0.01 µM (active).
Same read-out and setting: as for `Cc1nc2ccc(S(=O)(=O)NC(CC(C)C)C(=O)O)cc2s1` (centres undefined), the entry is “inactive”; as for `C/C(N)=C(/C#N)C(=O)COc1ncnc2ccc(Br)cc12`, “inactive”.
For the compound `COc1ccc(OC)c2[nH]c(=O)c(CCNC(=O)COc3ccccc3)cc12`, the AC50 result is “inactive”.
Still for that read-out and setting: in the case of `S=C1N[C@H](c2ccccc2)N[C@H](c2ccccc2)S1` it was 3.98 µM (active).
In the case of `O=[N+]([O-])c1ccc(N2CCCCC2)c(Cl)c1N1CCCCC1`, the AC50 entry was “inactive”.
Consider `COc1ccc(C(=O)c2ccc(OC)c(OC)c2)cc1OC`, for which the AC50 entry was “inactive”.
For `CC/C=C\CC[C@H](OC(=O)c1ccc(Br)cc1)C1=CCCCC1=O`, the activity, negative = inhibition was -1.66% [at 11.4 µM] (inactive).
With `O=c1ccc(-c2ccccc2)n[nH]1`, the activity, negative = inhibition is 2.58% [at 11.4 µM] (inactive).
Turning to `C/C(=N\NC(N)=S)c1ccc[nH]1`, the activity, negative = inhibition is 7.95% [at 11.4 µM] (inactive).
The same measure, in the same setting: in the case of `C[C@@H]1CCC[C@H](C)N1NC(=O)c1ccc(Cl)c(S(N)(=O)=O)c1` it was -4.56% [at 25.6 µM] (inactive).
As for `CN=C(NC#N)Nc1ccc(C2=NNC(=O)C[C@@H]2C)cc1`, the AC50 entry is “inactive”.
As to `COc1ccc(NC(=O)c2cc(-c3cccnc3)nc3ccc(C)cc23)cc1OC`, the AC50 result was “inactive”.
With `O=C1CC(=Nc2ccccc2)NN1c1ccccc1`, the AC50 result was “inactive”.
Still for that read-out and setting: as for `COc1ccc(NC(=O)CCNS(=O)(=O)c2ccc3c(c2)c(=O)n(C)c(=O)n3C)cc1`, the entry is “inactive”; as for `CCOc1cccc(/C(O)=C2/C(=O)C(=O)N(Cc3cccnc3)C2c2ccco2)c1` (centres undefined), “inactive”.
On the same count and under the same terms, in the case of `O=C(NCC1CCCO1)C1CCC(=O)N1CCc1ccccc1` (centres undefined) it was “inactive”.
Consider `N=C(N)SCCSC(=N)N`, for which the activity, negative = inhibition was 5.17% [at 11.4 µM] (inactive).
For the compound `COc1ccccc1CN1CCC2(CCNCC2)CC1`, the concentration at half-maximal activity (AC50) is 0.0316 µM (active).
Still for that read-out and setting: in the case of `CC(C)NC(=O)N1CCC2(CC1)CCN(C(=O)c1ccncc1)CC2` it was “inactive”.
With `Oc1ccc2ccccc2c1Cc1c(O)ccc2ccccc12`, the activity, negative = inhibition is 3.09% [at 11.4 µM] (inactive).
With `CCCCN(C)C(=O)c1coc(=O)c2ccccc12`, the AC50 result was “inactive”.
Still for that read-out and setting: in the case of `CC(=O)Nc1ccc(S(=O)(=O)NC(CC(=O)NCCCN2CCOCC2)C(C)C)cc1` (centres undefined) it was “inactive”.
Consider `Cn1ncc2c(Cl)ncnc21`, for which the activity, negative = inhibition was 12.3% [at 11.4 µM] (inactive).
On to `COc1ccc(CCNC(=O)c2ccccc2NC(=O)c2ccco2)cc1OC`, for which the AC50 entry was “inactive”.
With `CCOC(=O)c1cccc(C(=O)OCC)n1`, the AC50 entry is “inactive”.
The same measure, in the same setting: as for `CCOc1ccc(/C=N/Nc2nc(N3CCCC3)nc(N3CCCC3)n2)cc1OC`, the entry is “inactive”; as for `CC1CCC(=NNC(=O)Cc2ccccc2)CC1` (centres undefined), “inactive”.
For the compound `COc1ncc2nc(-c3cccs3)c(=O)n(C)c2n1`, the AC50 result is “inactive”.
Regarding `CC[C@@]1(O)C(=O)COc2c1cc1n(c2=O)Cc2c-1nc1cccc(C(C)C)c1c2[Si](C)(C)C`, the AC50 result is “inactive”.
With `Cn1c(=O)c2c(nc(N3CCN(c4ccccn4)CC3)n2Cc2ccc(Cl)cc2Cl)n(C)c1=O`, the AC50 entry was “inactive”.
The same measure, in the same setting: as for `CN1CCN(c2ncc3nc(-c4cc(F)cc(F)c4)c(=O)n(C)c3n2)CC1`, the entry is “inactive”; as for `CCC(=O)NC(=S)Nc1ccc(NC(=O)COc2ccc(Cl)cc2Cl)cc1`, “inactive”; as for `c1ccc(CNc2ccnc(-c3ccoc3)n2)cc1`, 20 µM (active).
Same read-out and setting: as for `O=C(Nc1ccccc1)N1CC[C@@]2(CCCN(C(=O)c3cc(C(F)(F)F)cc(C(F)(F)F)c3)C2)C1`, the figure is 15.8 µM (active); as for `c1cncc(-c2nc(NCc3cccs3)c3ccccc3n2)c1`, 6.31 µM (active).
`Cc1cc[n+](CC(=O)Nc2cc(C(F)(F)F)ccc2Cl)cc1`: the AC50 is 0.224 µM (active).
Still for that read-out and setting: as for `N#CCSc1nc2cc(C(=O)N3CCCC3)ccc2c(=O)n1Cc1ccccc1`, the entry is “inactive”.
As for `Cc1ccc(-n2nc3c(c2NC(=O)c2cccs2)CSC3)cc1`, the AC50 entry was “inactive”.
The same measure, in the same setting: in the case of `CCOC(=O)COc1ccc(/C=C/[N+](=O)[O-])c(OCC(=O)OCC)c1` it was “inactive”.
Consider `CCOC(=O)n1c(=O)n(Cc2c(Cl)cccc2Cl)c2ccccc21`, for which the AC50 entry was “inactive”.
For the compound `COc1cccc(-c2ccc3ncnc(Nc4ccccc4)c3c2)c1`, the AC50 entry was “inactive”.
Take `O=C(O)/C=C\c1ccc(Cn2ccnc2)cc1`: the AC50 result is “inactive”.
Same read-out and setting: in the case of `Cc1ccccc1-c1cncnc1NCc1ccccc1` it was 12.6 µM (active); in that of `Cc1cc(OC(=O)c2ccccc2Br)cc(=O)n1C`, “inactive”.
On the same count and under the same terms, as for `COc1c(O)cc2c(c1O)[C@@H]1O[C@@H](CO)[C@@H](O)[C@@H](O)[C@@H]1OC2=O`, the entry is “inactive”; as for `CCN1CCN(C(c2ccccn2)c2c(NC(=O)c3ccccc3)sc(C)c2C)CC1` (centres undefined), 14.1 µM (active); as for `COc1ccc(Oc2c(C=O)c3ccccc3n2C)cc1`, “inactive”.
The same measure, in the same setting: in the case of `Cc1noc(C)c1C(=O)N1CCC[C@@]2(CCN(Cc3cc(C(F)(F)F)cc(C(F)(F)F)c3)C2)C1` it was “inactive”; in that of `COc1ccc(-c2cc(C(F)(F)F)n3nc(C(=O)N4CCCCC4)cc3n2)cc1`, “inactive”; in that of `CCN1CCN(Cc2ccc(NC(=O)Nc3cccs3)cc2)CC1`, “inactive”.
Take `COc1ccc(NC(=O)C2c3cc(OC)c(OC)cc3C(=O)N(C)C2c2cccnc2)cc1OC` (centres undefined): the AC50 entry is “inactive”.
The same measure, in the same setting: as for `CCNc1ncc2nc(-c3cccs3)c(=O)n(C)c2n1`, the entry is “inactive”.
Take `CCCC[C@@H]1CN2[C@H](c3ccc(Br)cc3)[C@@H](C)CC[C@H]2C(=O)O1`: the activity, negative = inhibition was -5.55% [at 11.4 µM] (inactive).
Take `COc1cc(NC(=O)Cc2c(C(=O)O)[nH]c3ccccc23)cc(OC)c1OC`: the AC50 entry was “inactive”.
Still for that read-out and setting: as for `O=C(c1ccco1)N1CCC2(CC1)CCN(c1ccc(-c3ccccc3)cc1)CC2`, the entry is “inactive”.
Regarding `O=c1c(O)c(-c2ccc(O)cc2)oc2cc(O)cc(O)c12`, the AC50 was 10 µM (active).
Same read-out and setting: as for `COc1cc(CNC(C)(C)CO)ccc1OCC(=O)Nc1ccc(Br)cc1`, the figure is 5.01 µM (active); as for `CN(C)c1ncc2nc(-c3cccs3)c(=O)n(C[C@H]3CCCO3)c2n1`, “inactive”; as for `CO/N=C(\C)CCN1CCCc2nc(C)c(C)cc21`, 3.98 µM (active).
The same measure, in the same setting: in the case of `CSc1nc2c(c(=O)[nH]1)C(c1ccncc1)C(C(=O)OC(C)C)=C(C)N2` (centres undefined) it was “inactive”; in that of `COc1cc(OC)cc(C(=O)Nn2cc(C(=O)N3CCN(C)CC3)c3ccccc3c2=O)c1`, “inactive”.
The same measure, in the same setting: as for `O=C(O)C1=CCNCC1`, the entry is “inactive”; as for `O=C(c1cc(C(F)(F)F)cc(C(F)(F)F)c1)N1CCC2(CC1)CCN(c1ncccn1)CC2`, “inactive”.
As to `OCCn1cnc2c(SCc3ccccc3)ncnc21`, the activity, negative = inhibition is -0.741% [at 11.4 µM] (inactive).
Regarding `O=c1n(-c2ccccc2)c(=O)n2n1CC[C@H]1/C(=N\OC[C@@H](O)COCc3ccco3)[C@H]3O[C@@H]3[C@@H](O)[C@@H]12`, the activity, negative = inhibition is 0.6% [at 11.4 µM] (inactive) and 20% [at 11.4 µM] (inactive).
As for `COC(=O)COc1cccc(NC(=O)c2ccc(C)cc2)c1`, the AC50 entry is “inactive”.
On the same count and under the same terms, in the case of `CC(C)CN1CCCC2(CCN(C(=O)c3cc(C(F)(F)F)cc(C(F)(F)F)c3)CC2)C1` it was 10 µM (active); in that of `O=C(Nc1ccc(OC(=O)c2cccnc2)cc1)c1cccnc1`, “inactive”.
